# Screening data from PubChem BioAssay.
# Hits are enriched below; roughly 2.3% of the tested compounds scored in any of these assays.
# PTHR1 agonist = agonists of human PTHR1 parathyroid hormone receptor | HEK293 GP2 PTHR1 cells, GloSensor cAMP luminescence, 1 h | Potency, µM (highest dose often 115 µM), for inactives: at the top dose activation, most hits filed as activators | 0.075% of 410,000 active; also: nearly all actives have a fitted effect of over 55% in size
#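 HEK-293-derived GP2 cells expressing PTHR1 and a GloSensor cAMP reporter, 3,000/well, plated overnight, given luciferin plus IBMX (each 0.5 mM as added) for 1 h at 37 °C, then compound for 1 h at 37 °C. Luminescence was read after 15 min at room temperature.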
# GLP-1R agonist = activates the human GLP-1 receptor. P43220. HEK293 GLP-1R CRE-luciferase, luminescence, 4-6 h; cells express a hypersensitive GLP-1R form. Potency, µM (doses to about 45.6 µM), for inactives: at the highest dose activation, most hits filed as activators. 0.007% of 380,000 active; also: % of control where 0% means no effect
# 12-LOX inh = blocks human arachidonate 12S-lipoxygenase; P18054; purified 12hLO, xylenol orange hydroperoxide absorbance; Potency, µM (top dose mostly 108 µM), for the others: at the highest dose activity change, negative = inhibition, actives largely listed as inhibitors; 1.1% of 580,000 active; also: % is scaled to controls: 0 for no effect and ±100 for the full control effect
#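 Hydroperoxide product was detected by ferrous iron/xylenol orange as the 573 to 405 nm absorbance ratio. Arachidonic acid at 40 uM (final) was turned over for 30 min at room temperature by 150 nM human 12hLO, pH 7.0 Hepes buffer, after 15 min compound preincubation.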
# GLS inh = blocks human kidney-isoform glutaminase activity; Potency, µM (titrated, usually from 45.5 µM), for the others: at the highest dose activity change, negative = inhibition, usual class: inhibitors; AID 624170; GLS enzymatic activity, qHTS titration; 0.21% of 410,000 active; also: % is scaled to controls: 0 for no effect and ±100 for the full control effect
# Target sequence (O94925 whole entry, looked up, canonical isoform): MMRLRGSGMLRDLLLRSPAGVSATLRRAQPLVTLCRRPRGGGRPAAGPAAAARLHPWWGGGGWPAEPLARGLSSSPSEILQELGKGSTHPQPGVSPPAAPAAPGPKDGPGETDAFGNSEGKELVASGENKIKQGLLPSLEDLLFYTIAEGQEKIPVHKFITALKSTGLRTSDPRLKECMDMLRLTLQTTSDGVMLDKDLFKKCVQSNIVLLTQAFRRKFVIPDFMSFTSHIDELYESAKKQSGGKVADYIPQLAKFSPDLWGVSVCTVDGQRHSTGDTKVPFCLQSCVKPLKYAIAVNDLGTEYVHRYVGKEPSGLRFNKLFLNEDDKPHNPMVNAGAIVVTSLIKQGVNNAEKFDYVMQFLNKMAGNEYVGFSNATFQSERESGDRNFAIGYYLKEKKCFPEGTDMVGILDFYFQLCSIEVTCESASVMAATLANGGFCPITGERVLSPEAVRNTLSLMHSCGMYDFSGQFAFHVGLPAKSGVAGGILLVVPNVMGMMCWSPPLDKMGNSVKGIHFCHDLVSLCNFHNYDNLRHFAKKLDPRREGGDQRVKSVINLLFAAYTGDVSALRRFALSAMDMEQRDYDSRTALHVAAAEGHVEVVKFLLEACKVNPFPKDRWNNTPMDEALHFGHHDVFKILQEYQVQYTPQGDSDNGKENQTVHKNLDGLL
#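 hKGA in 45 mM KH2PO4 (pH 8.2), 0.02% Tween-20 with compound, then 1mM L-Glutamine (stock as added) plus glutamate oxidase/HRP/Amplex red coupling mix. Fluorescence read initially and after 30 min at RT; signal change reflects glutamate formation.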
# GLP1R inv ag = GLP-1 receptor (human) inverse agonism; P43220; HEK293 GLP-1R CRE-luciferase, luminescence, 24 h; GLP-1R form is constitutively active; Potency, µM (highest dose often 38.3 µM), for the others: at the top dose activity change, negative = inhibition, most hits filed as inhibitors; 1.6% of 410,000 active; also: % is scaled to controls: 0 for no effect and ±100 for the full control effect; nearly all actives have a fitted effect of over 55% in size
#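 Inverse agonism was detected as reduced cAMP-driven luciferase luminescence after 24 h compound treatment. The cells were HEK293 clones expressing constitutively active human GLP-1R with the reporter. Reporter-only and GPR119 cell lines served as counterscreen controls.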
# GRP78 ERSR act = inducers of ER stress response in human glioma cells; 0.02% of 420,000 active; Potency, µM, for inactives: top-dose activation, most hits filed as activators; U87-MG GRP78 promoter luciferase reporter, 16 h; AID 602332; also: series mostly up to about 76 µM; % of control where 0% means no effect; nearly all actives have a fitted effect of over 35% in size
#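 Stably transfected U87-MG human glioma cells carrying a GRP78-based luminescent sensor were seeded at 1000 cells/well, pin-dosed with compounds and incubated 16 h. Luciferase reagent was then added, and end-point luminescence was read after 10 min at room temperature.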
# * = called active by the depositor; i = inactive; ? = inconclusive; . = not tested or not shown; [ ] = remark or other dose. Calls follow the shape of the dose curve; as a rule, active = well fitted curve in the direction sought with a large enough effect; inconclusive = small, poorly fitted or top-dose-only effect, or another doubt; inactive = no such curve, though single readings can be large; an effect the other way counts as inactive or inconclusive. Potency is read from the fitted curve at half-maximal effect.
SMILES,PTHR1 agonist,GLP-1R agonist,12-LOX inh,GLS inh,GLP1R inv ag,GRP78 ERSR act
Cc1nc(-c2ccccc2)n(CC(=O)Nc2ccc(F)c(Cl)c2)c(=O)c1CCO,.,.,8%,.,.,.
COc1ccccc1CNC(=O)c1oc2ccc(S(=O)(=O)N3CCCCC3)cc2c1C,i,.,1%,1%,?,-4%
CCCNC(=O)NC(=O)CSc1cc(C)c2ccccc2n1,.,.,-28%,.,.,.
CC1CCCN(C(=O)Cc2cn(Cc3cccc(Cl)c3)c3ccccc23)C1 (configuration not stated),-17%,-3%,-24%,-10%,?,-1%
COC(=O)c1cc2oc3ccccc3c2n1Cc1ccc(C)cc1,i,.,-17%,3%,13%,.
O=C(CSc1ccc2c(c1)OCCO2)NCCc1ccc(Cl)cc1Cl,-31%,3%,-34%,1%,11µM*,-1%
COCCCN1C(=O)C(O)=C(C(C)=O)C1c1cccc(F)c1 (configuration not stated),i,-7%,7.9µM*,-9%,2%,-2%
CN(CC(=O)Nc1ccc(OC(F)(F)F)cc1)C(=O)Cc1ccc2c(c1)CCC2,-53%,2%,?,-1%,5.6µM*,1%
Cc1cc(C)cc(NC(=O)C(=S)NCc2ccccc2)c1,0%,-3%,3%,-20%,11µM*,2%
CC1C(=O)CC(c2ccc([N+](=O)[O-])cc2)NC1c1ccc([N+](=O)[O-])cc1 (configuration not stated),i,1%,0%,2%,8.9µM*,-3%
CCCCOc1ccc(C(=O)Nc2ccc3c(c2)N(C(C)=O)CCC3)cc1,-35%,.,-11%,-10%,1.1µM*,-10%
Cc1ccc(C(=O)O/N=C(\N)c2ccccc2)c(Cl)c1,-41%,-10%,-13%,-15%,?,-12%
Cc1ccc(S(=O)(=O)N2CCN(CCNC(=O)c3ccc(C(F)(F)F)cc3)CC2)cc1,.,.,16µM*,.,.,.
CCc1c(C(=O)Nc2ccccc2)c(C)[nH]c(=S)c1C#N,i,-1%,4µM*,11µM*,0%,-4%
O=C(Nc1ccccc1N1CCCCC1)C1CCN(S(=O)(=O)c2cccc(C(F)(F)F)c2)CC1,-26%,-5%,-16%,9%,11µM*,-5%
COc1ccc(OC)c(NC(=O)c2ncoc2-c2cccc(Cl)c2)c1,.,.,-24%,.,.,.
Cc1ccc(C)c(NCC(=O)c2ccc(Cl)cc2)c1,-87%,-1%,35µM*,0%,?,0%
CCOc1ccccc1NS(=O)(=O)c1cc(-c2cnc(C)o2)ccc1C,.,.,-1%,.,.,.
Cc1ccc(NC(=O)Cc2ccc(-c3ccccc3)cc2)nc1,-27%,4%,4%,0%,10µM*,8%
Cc1cc(C)cc(N(CC(=O)Nc2cccc(C)n2)S(=O)(=O)c2c(C)noc2C)c1,i,-2%,-28%,3%,8.9µM*,-4%
O=C(NC(Cc1ccccc1)C(=O)N1CCc2ccccc2C1)c1ccccc1 (configuration not stated),-21%,13%,3%,0%,8.9µM*,0%
CC(C)C[C@H]1CNC(=S)N1CC1CCCN1C[C@H](Cc1ccc(O)cc1)N1C[C@H](Cc2ccccc2)N(CC2CCCCCC2)C1=S (some centres not stated),-35%,16%,?,10%,14%,-2%
COc1cccc(NC(=S)NC(C)c2ccc(OC)c(OC)c2)c1 (configuration not stated),-9%,14%,-16%,15%,-9%,3%
CN(CC(=O)NCC(c1ccco1)N1CCCCC1)S(=O)(=O)c1ccc(Cl)cc1 (configuration not stated),i,15%,-11%,9%,13µM*,-2%
CCC(=O)N1CCCC(C(=O)N(C)Cc2cccc(C(F)(F)F)c2)C1 (configuration not stated),.,.,9%,.,.,.
SMILES,PTHR1 agonist,GLP-1R agonist,12-LOX inh,GLS inh,GLP1R inv ag,GRP78 ERSR act
CCN(CC)S(=O)(=O)c1cccc(C(=O)Nc2cc(C)cc(C)c2)c1,i,4%,0%,-25%,2µM*,6%
COC(=O)c1cc(O)cc(OC)c1Oc1cc(C)cc(O)c1C(=O)O,-20%,-9%,?,11µM*,8.9µM*,2%
COc1cc(C2NC(=S)NC(c3ccccc3)=C2C(C)=O)ccc1O (configuration not stated),i,-6%,-21%,-8%,-10%,-3%
CCN(CC)S(=O)(=O)c1ccc(Cl)c(C(=O)NC2CCN(Cc3ccccc3)CC2)c1,-13%,4%,20%,0%,?,-9%
CCC(=C/c1ccccc1)/C=N/O,.,.,0%,.,.,.
O=C1C(=C(c2ccccc2)c2ccccc2)Nc2ccccc21,-32%[57.5 µM],1%,136%,1%,3.2µM*,1%
Cc1noc(C)c1-c1cc(NCCN2CCOCC2)ncn1,.,.,40µM*,.,.,3%
Cc1cc(C)cc(-n2ccnc2SCC(=O)Nc2ccc(C)c(Cl)c2)c1,i,-1%,-19%,-3%,8.9µM*,-2%
CCOc1cc(C2C3=C(CC(C)(C)CC3=O)OC3=C2C(=O)CC(C)(C)C3)ccc1OC(C)=O,.,.,73%,.,.,.
O=C(CCc1ncc(-c2c(F)cccc2F)o1)N1CCC(OCc2ccccc2)CC1,.,.,-5%,.,.,.
CCCOc1ccc(NC(=O)CC2C(=O)N(C)C(=S)N2Cc2cccs2)cc1 (configuration not stated),-9%[57.5 µM],-7%,25%,4%,7.9µM*,-6%
O=C(c1cccs1)N(CCN1CCCCC1)CC1CCCN(C2CCCC2)C1 (configuration not stated),i,15%,-1%,-13%,?,6%
COc1ccc(NC(=O)Cn2cc(S(=O)(=O)Cc3ccc(F)cc3)c3ccccc32)cc1OC,i,.,50µM*,-16%,-3%,-4%
O=[N+]([O-])c1cccc(OCCN2CCC(Cc3ccccc3)CC2)c1,i,3%,0.63µM*,-12%,?,-3%
COc1ccccc1/C=C/CN1CCC(n2nccc2NC(=O)C2CC2)CC1,-20%,1%,28µM*,0%,4%,-1%
CCc1ccc(N2NC(=O)/C(=C/C=C/c3ccco3)C2=O)cc1,-10%,-4%,28µM*,-17%,-2%,0%
COc1cc(C2CC(=O)N3CN(c4cccc(Cl)c4)CSC3=C2C#N)ccc1O (configuration not stated),.,.,18µM*,.,.,.
CCN(CC)S(=O)(=O)NC(C)Cc1ccco1 (configuration not stated),.,.,-45%,.,.,.
